# Data: article PMC7862700, “An all-to-all approach to the identification of sequence-specific readers for epigenetic DNA modifications on cytosine”
# Key:
# Assay in all cases: DAPPL (digital affinity profiling via proximity ligation, sequencing); 10 mM Tris-HCl pH 7.5, 50 mM NaCl, 1 mM DTT, 4% glycerol, room temperature, 30 min; GST-TFs on glutathione beads, 16-mer random dsDNA library, 0.1% formaldehyde crosslink after washing; high values mean tight binding
# [1] = target: T1, FLI1 (Homo sapiens, UniProt Q01543 1-452); conditions: protein: recombinant; tags: N-terminal GST; dsDNA, one strand shown
# T1 sequence: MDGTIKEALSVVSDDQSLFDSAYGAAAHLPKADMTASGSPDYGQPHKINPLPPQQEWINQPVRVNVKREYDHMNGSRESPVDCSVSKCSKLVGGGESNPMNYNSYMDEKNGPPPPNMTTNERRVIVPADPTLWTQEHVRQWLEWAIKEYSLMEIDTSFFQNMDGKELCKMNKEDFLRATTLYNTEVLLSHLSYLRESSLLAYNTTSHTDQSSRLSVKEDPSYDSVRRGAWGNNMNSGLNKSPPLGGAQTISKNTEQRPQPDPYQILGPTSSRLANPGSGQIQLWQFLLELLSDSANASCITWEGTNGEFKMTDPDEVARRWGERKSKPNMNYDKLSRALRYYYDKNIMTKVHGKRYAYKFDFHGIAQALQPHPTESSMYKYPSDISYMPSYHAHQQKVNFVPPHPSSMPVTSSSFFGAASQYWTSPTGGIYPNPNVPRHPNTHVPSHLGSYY
# Procedure, shortened: (§1)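 After expression in yeast as GST fusions, human transcription factors were bound to glutathione beads, DNA-barcoded and mixed with a tag-only sample. The pools were incubated with 200 nmole of a 16-mer random double-stranded DNA library in Tris/NaCl/DTT/glycerol buffer (30 min, room temperature), washed and crosslinked with 0.1% formaldehyde. Proximity ligation with BsaI/T4 ligase ran for 1 h at 37 °C, before PCR amplification and sequencing on an Illumina NextSeq500. Binding signal is a hexamer's read frequency for a factor divided by its frequency for the tag-only sample.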
# [2] = target: T2, ELK1 (Homo sapiens, UniProt P19419 1-428); conditions: protein: recombinant; tags: N-terminal GST; dsDNA, one strand shown
# T2 sequence: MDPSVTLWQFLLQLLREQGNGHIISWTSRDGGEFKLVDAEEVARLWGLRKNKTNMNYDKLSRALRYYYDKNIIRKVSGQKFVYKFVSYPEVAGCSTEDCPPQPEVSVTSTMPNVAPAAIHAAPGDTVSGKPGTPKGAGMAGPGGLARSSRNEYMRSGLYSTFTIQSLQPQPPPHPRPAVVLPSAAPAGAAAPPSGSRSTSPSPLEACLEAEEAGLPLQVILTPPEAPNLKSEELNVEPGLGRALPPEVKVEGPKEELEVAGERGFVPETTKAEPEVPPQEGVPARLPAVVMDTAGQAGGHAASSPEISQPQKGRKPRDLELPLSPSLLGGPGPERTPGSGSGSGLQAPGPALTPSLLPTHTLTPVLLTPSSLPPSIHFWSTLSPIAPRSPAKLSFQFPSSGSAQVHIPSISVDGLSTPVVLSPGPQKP
# Procedure, shortened: as §1
# [3] = target: T3, GABPA (Homo sapiens, UniProt Q06546 1-454); conditions: protein: recombinant; tags: N-terminal GST; dsDNA, one strand shown
# T3 sequence: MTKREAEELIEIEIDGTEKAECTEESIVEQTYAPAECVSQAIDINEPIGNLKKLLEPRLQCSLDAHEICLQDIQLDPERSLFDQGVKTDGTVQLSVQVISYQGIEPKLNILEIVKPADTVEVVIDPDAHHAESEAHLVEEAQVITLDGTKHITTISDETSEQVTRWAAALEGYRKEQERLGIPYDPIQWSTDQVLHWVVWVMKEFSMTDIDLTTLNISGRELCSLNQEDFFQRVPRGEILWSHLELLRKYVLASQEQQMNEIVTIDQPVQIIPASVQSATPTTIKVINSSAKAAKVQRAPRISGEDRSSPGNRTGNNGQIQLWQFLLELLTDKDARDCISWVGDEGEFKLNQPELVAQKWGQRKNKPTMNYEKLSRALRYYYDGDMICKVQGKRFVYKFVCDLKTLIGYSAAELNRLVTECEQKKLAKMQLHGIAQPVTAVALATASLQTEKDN
# Procedure, shortened: as §1
# [4] = target: T4, ERG (Homo sapiens, UniProt P11308 1-479); conditions: protein: recombinant; tags: N-terminal GST; dsDNA, one strand shown
# T4 sequence: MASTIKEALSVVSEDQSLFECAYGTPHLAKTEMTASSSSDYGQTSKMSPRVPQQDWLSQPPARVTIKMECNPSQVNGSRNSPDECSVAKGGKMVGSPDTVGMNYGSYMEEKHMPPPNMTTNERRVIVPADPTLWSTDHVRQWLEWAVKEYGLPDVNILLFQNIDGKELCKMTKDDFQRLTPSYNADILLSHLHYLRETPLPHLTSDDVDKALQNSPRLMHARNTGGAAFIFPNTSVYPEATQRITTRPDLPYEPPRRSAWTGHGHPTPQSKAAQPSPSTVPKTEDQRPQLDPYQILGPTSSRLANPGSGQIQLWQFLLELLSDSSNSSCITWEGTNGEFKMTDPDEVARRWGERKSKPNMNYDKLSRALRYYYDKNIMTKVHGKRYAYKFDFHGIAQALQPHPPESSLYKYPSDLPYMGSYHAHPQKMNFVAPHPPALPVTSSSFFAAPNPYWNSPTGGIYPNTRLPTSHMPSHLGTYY
# Procedure, shortened: as §1
# [5] = target: ELF1 (Homo sapiens, UniProt P32519 1-619); conditions: protein: recombinant; tags: N-terminal GST; dsDNA, one strand shown
# Chain of ELF1 (P32519 whole entry): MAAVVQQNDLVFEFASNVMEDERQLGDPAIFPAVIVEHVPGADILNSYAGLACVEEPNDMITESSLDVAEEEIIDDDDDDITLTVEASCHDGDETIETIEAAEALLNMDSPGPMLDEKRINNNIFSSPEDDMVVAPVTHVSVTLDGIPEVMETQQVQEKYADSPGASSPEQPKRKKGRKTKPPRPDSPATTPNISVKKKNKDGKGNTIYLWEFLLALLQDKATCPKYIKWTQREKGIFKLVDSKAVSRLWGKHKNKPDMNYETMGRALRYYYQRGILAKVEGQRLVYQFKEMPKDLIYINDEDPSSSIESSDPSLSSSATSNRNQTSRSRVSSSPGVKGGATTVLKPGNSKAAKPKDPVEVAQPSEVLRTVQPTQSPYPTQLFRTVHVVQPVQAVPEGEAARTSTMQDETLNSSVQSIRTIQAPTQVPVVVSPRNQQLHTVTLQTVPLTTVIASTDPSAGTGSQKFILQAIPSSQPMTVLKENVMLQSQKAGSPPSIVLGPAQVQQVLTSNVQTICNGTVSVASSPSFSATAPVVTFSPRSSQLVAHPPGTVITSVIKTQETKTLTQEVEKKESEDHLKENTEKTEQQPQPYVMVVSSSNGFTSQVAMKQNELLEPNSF
# Procedure, shortened: as §1
# [6] = target: T5, EHF (Homo sapiens, UniProt Q9NZC4 1-300); conditions: protein: recombinant; tags: N-terminal GST; dsDNA, one strand shown
# T5 sequence: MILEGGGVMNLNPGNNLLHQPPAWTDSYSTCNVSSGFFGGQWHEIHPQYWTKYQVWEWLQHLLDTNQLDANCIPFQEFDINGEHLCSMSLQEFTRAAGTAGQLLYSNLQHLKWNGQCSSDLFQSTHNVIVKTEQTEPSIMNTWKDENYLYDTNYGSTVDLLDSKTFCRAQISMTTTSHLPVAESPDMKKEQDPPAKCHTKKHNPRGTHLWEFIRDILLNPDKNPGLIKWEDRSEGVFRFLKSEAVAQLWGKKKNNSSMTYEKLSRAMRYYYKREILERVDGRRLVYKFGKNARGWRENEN
# Procedure, shortened: as §1
# [7] = target: SPI1 (Homo sapiens, UniProt P17947 1-270); conditions: protein: recombinant; tags: N-terminal GST; dsDNA, one strand shown
# Procedure, shortened: as §1
# [8] = target: SPIB (Homo sapiens, UniProt Q01892 1-262); conditions: protein: recombinant; tags: N-terminal GST; dsDNA, one strand shown
# Chain of SPIB (Q01892 whole entry): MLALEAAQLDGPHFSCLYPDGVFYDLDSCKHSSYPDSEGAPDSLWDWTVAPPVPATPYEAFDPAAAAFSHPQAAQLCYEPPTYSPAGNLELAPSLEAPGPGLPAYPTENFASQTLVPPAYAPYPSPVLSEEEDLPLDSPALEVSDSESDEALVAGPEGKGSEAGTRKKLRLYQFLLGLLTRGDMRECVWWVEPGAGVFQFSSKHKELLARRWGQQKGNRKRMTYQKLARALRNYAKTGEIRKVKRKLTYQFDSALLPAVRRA
# Procedure, shortened: as §1
# [9] = target: T6, ELK3 (Homo sapiens, UniProt P41970 1-407); conditions: protein: recombinant; tags: N-terminal GST; dsDNA, one strand shown
# T6 sequence: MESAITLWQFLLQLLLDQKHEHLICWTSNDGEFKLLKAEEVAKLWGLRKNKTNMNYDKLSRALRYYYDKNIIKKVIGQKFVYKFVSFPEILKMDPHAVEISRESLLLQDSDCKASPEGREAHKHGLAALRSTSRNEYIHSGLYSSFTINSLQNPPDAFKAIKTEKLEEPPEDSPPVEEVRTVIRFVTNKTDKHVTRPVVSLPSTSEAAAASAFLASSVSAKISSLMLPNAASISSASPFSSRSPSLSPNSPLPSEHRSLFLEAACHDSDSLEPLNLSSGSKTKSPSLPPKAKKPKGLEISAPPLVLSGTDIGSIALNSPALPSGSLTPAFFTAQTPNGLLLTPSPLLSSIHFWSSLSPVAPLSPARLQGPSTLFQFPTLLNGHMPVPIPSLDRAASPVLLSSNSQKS
# Procedure, shortened: as §1
# [10] = target: T7, FEV (Homo sapiens, UniProt Q99581 1-238); conditions: protein: recombinant; tags: N-terminal GST; dsDNA, one strand shown
# T7 sequence: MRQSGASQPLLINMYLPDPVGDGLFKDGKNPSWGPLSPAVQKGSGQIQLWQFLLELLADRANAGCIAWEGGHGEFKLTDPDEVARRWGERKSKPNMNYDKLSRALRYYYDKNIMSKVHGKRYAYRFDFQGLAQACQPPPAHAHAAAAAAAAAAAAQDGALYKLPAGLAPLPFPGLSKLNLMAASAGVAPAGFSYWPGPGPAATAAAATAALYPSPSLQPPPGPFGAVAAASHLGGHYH
# Procedure, shortened: as §1
# [11] = target: ETV5 (Homo sapiens, UniProt P41161 1-510); conditions: protein: recombinant; tags: N-terminal GST; dsDNA, one strand shown
# Chain of ETV5 (P41161 whole entry): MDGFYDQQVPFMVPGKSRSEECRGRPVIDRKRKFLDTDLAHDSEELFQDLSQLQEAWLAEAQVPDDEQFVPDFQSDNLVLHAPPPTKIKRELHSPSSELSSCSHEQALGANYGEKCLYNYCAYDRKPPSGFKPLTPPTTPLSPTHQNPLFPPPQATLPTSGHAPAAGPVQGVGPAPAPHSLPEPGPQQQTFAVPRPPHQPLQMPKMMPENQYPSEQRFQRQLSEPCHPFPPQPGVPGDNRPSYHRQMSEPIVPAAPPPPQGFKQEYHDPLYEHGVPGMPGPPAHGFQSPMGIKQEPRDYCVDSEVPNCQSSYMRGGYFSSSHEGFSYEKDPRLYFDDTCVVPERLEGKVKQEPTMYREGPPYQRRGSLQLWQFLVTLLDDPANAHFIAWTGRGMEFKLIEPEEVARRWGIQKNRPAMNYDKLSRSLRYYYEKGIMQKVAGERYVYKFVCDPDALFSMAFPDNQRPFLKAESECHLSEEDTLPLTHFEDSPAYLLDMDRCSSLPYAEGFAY
# Procedure, shortened: as §1
# [12] = target: HSF1 (Homo sapiens, UniProt Q00613 1-529); conditions: protein: recombinant; tags: N-terminal GST; chain copies: 3; dsDNA, one strand shown
# Chain of HSF1 (Q00613 whole entry): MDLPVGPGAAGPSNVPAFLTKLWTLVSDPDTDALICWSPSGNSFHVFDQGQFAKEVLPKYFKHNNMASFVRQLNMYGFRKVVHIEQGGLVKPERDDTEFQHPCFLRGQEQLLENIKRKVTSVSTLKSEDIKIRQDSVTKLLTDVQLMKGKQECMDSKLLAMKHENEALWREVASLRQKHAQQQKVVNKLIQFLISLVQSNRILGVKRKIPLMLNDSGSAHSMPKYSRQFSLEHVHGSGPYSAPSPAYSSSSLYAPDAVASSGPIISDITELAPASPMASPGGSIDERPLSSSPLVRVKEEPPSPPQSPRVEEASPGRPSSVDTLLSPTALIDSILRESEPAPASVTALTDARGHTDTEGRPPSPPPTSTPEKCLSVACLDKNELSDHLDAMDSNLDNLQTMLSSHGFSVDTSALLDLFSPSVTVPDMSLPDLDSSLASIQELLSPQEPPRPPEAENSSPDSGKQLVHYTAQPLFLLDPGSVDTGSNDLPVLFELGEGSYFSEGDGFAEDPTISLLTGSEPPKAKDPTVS
# Procedure, shortened: as §1
# [13] = target: T8, SPIC (Homo sapiens, UniProt Q8N5J4 1-248); conditions: protein: recombinant; tags: N-terminal GST; dsDNA, one strand shown
# T8 sequence: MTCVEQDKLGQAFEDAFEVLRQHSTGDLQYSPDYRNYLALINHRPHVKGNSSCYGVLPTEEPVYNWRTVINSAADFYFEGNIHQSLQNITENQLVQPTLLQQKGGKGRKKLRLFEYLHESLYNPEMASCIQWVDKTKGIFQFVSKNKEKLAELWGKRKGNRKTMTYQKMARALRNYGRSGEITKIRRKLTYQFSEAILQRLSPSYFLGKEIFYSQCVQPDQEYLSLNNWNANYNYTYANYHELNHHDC
# Procedure, shortened: as §1
# [14] = target: ELF4 (Homo sapiens, UniProt Q99607 1-663); conditions: protein: recombinant; tags: N-terminal GST; dsDNA, one strand shown
# Chain of ELF4 (Q99607 whole entry): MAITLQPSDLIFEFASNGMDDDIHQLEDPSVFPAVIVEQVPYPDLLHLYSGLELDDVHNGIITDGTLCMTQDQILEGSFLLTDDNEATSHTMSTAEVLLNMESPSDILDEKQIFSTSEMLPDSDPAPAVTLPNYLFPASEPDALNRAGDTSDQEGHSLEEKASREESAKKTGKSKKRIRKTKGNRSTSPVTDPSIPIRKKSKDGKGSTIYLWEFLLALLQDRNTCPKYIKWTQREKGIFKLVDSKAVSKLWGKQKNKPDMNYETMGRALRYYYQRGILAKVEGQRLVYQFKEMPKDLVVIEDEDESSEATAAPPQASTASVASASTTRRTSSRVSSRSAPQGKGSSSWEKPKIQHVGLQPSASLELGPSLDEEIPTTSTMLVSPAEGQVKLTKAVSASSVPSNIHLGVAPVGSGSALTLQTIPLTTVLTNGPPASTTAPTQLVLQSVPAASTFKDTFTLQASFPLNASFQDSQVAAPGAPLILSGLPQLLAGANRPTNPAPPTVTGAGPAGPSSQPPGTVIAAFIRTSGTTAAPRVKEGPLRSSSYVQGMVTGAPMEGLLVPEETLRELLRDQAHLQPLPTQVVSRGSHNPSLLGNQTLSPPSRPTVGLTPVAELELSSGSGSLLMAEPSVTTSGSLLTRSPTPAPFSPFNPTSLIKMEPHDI
# Procedure, shortened: as §1
# [15] = target: T9, ELK4 (Homo sapiens, UniProt P28324-2 1-405); conditions: protein: recombinant; tags: N-terminal GST; dsDNA, one strand shown
# T9 sequence: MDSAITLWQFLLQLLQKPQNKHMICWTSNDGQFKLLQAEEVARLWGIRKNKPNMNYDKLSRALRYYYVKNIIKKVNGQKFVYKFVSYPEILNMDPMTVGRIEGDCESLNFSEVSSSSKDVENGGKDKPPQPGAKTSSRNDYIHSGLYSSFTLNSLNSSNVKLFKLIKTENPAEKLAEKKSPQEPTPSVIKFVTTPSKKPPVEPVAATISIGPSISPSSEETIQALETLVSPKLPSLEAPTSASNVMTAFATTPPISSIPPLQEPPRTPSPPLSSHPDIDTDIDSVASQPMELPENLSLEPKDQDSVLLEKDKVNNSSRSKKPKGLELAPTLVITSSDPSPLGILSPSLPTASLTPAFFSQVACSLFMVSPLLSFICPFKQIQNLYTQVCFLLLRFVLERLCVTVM
# Procedure, shortened: as §1
# [16] = target: T10, ETV2 (Homo sapiens, UniProt O00321 1-342); conditions: protein: recombinant; tags: N-terminal GST; dsDNA, one strand shown
# T10 sequence: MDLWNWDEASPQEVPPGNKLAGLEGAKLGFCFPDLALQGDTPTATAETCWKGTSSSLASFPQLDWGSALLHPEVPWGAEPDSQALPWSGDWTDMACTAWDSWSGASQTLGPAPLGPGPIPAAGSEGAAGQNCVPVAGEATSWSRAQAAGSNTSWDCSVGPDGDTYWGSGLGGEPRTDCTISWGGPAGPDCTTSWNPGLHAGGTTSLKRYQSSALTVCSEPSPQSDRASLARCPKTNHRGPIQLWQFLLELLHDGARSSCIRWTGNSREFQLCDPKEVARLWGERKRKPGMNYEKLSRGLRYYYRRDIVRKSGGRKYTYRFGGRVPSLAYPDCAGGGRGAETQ
# Procedure, shortened: as §1
# [17] = target: T11, ELF3 (Homo sapiens, UniProt P78545 1-371); conditions: protein: recombinant; tags: N-terminal GST; dsDNA, one strand shown
# T11 sequence: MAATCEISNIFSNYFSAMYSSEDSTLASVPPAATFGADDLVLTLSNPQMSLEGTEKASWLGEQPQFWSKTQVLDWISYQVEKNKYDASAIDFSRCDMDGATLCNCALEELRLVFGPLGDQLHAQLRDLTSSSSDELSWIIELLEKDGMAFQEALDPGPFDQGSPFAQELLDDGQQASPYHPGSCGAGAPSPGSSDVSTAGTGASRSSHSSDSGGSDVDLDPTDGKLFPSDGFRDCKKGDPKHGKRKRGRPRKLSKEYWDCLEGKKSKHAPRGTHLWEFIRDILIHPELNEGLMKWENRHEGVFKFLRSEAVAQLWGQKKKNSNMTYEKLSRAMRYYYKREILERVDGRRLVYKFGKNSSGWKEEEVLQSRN
# Procedure, shortened: as §1
# [18] = target: CRX (Homo sapiens, UniProt O43186 1-299); conditions: protein: recombinant; tags: N-terminal GST; dsDNA, one strand shown
# Chain of CRX (O43186 whole entry): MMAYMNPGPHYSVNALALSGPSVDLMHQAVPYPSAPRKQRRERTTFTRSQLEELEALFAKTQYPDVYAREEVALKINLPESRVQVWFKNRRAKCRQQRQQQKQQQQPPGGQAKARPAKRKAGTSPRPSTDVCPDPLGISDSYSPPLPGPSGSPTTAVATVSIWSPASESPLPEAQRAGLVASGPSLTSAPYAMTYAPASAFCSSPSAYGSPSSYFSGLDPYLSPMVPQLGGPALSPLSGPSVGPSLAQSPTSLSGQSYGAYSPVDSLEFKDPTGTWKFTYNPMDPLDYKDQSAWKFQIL
# Procedure, shortened: as §1
# [19] = target: ETV1 (Homo sapiens, UniProt P50549 1-477); conditions: protein: recombinant; tags: N-terminal GST; dsDNA, one strand shown
# Chain of ETV1 (P50549 whole entry): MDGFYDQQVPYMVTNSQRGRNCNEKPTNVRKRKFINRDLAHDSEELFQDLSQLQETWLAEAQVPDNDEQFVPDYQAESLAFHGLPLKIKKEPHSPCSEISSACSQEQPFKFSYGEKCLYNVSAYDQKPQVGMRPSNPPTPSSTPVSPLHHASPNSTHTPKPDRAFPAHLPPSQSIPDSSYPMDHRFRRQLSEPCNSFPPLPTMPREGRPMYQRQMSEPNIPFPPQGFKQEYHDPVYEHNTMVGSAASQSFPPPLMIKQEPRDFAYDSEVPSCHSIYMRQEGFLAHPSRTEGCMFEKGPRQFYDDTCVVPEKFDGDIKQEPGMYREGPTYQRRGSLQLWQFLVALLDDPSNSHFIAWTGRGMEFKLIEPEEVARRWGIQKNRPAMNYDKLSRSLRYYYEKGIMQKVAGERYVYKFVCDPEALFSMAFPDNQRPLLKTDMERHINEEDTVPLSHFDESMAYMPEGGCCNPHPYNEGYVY
# Procedure, shortened: as §1
sequence,measurement,setting,value
ACTCCC,binding signal,[1],"1.52 fold enrichment (6-mer frequency, TF over GST control)"
same,binding signal,[2],"1.2 fold enrichment (6-mer frequency, TF over GST control)"
same,binding signal,[3],"1.42 fold enrichment (6-mer frequency, TF over GST control)"
same,binding signal,[4],"1.45 fold enrichment (6-mer frequency, TF over GST control)"
same,binding signal,[5],"1.46 fold enrichment (6-mer frequency, TF over GST control)"
same,binding signal,[6],"1.38 fold enrichment (6-mer frequency, TF over GST control)"
same,binding signal,[7],"1.38 fold enrichment (6-mer frequency, TF over GST control)"
same,binding signal,[8],"1.42 fold enrichment (6-mer frequency, TF over GST control)"
same,binding signal,[9],"1.43 fold enrichment (6-mer frequency, TF over GST control)"
same,binding signal,[10],"1.32 fold enrichment (6-mer frequency, TF over GST control)"
same,binding signal,[11],"1.42 fold enrichment (6-mer frequency, TF over GST control)"
same,binding signal,[12],"1.15 fold enrichment (6-mer frequency, TF over GST control)"
same,binding signal,[13],"1.46 fold enrichment (6-mer frequency, TF over GST control)"
same,binding signal,[14],"1.31 fold enrichment (6-mer frequency, TF over GST control)"
same,binding signal,[15],"1.32 fold enrichment (6-mer frequency, TF over GST control)"
same,binding signal,[16],"1.11 fold enrichment (6-mer frequency, TF over GST control)"
same,binding signal,[17],"1.25 fold enrichment (6-mer frequency, TF over GST control)"
same,binding signal,[18],"1.13 fold enrichment (6-mer frequency, TF over GST control)"
same,binding signal,[19],"1.25 fold enrichment (6-mer frequency, TF over GST control)"
